In ChEMBL document CHEMBL4888484, “Replenishing the malaria drug discovery pipeline: Screening and hit evaluation of the MMV Hit Generation Library 1 (HGL1) against asexual blood stage Plasmodium falciparum ,using a nano luciferase reporter read-out” (2022):
Out of some 4,800 compounds screened, about 420 (8.8%) showed an effect of 50% or more. This is one part of a sample in which strong results are shown more often than they occur.

Tested on: Plasmodium falciparum
Experiment: Confirmatory screen in NF54 nanoGlo assay, in single point, at 2uM, 72h
Type: functional, Erythrocyte
Conditions: timepoint 72 hour

Compound	% Inhibition [%]
CCCCCNC(=O)NCc1ncoc1C	-1
Fc1ccc(C2=C[C@@H](c3ccc(Cl)cc3)N3N=C(c4ccc(Cl)cc4)NC3=N2)cc1	99
Cc1cc(C)c(OC(=O)c2ccc(Cl)cc2Cl)c(CNC(=O)c2ccccc2)c1	-16
CCn1c(C)c(C)c2cc(C(=O)Nc3cccc(S(=O)(=O)N4CCOCC4)c3)ccc21	0
Cc1nn(CCC(=O)NC2CCCC2)cc1Br	-10
CC1CCN(c2nccnc2Oc2ccc(C(=O)NCc3ccccc3Cl)cc2)CC1	59
CCC(=O)Nc1nc2ccc(NS(=O)(=O)Cc3ccccc3)cc2s1	-5
CCCOc1cc2nc(C(F)(F)F)cc(-c3cccs3)c2cc1OCCC	-4
COCc1cc(F)ccc1NC(=O)NC1CCN(c2cc(C)nc(C)n2)CC1	-5
COc1ccc(S(=O)(=O)N2CCN(C(=O)N(C)C)[C@@H]2c2ccccc2)cc1	0
COc1ccc(CCN2C(=O)CC[C@H]2c2cn(C)c3ccccc23)cc1OC	-1
O=C(c1ccccc1F)N(Cc1nccn1Cc1ccccc1F)CC1CC1	20
CCOc1cc(CNCCCn2ccnc2)ccc1OCc1ccccc1	21
CCc1cc(C(=O)N2CCCCCC2)c2c(C3CC3)nn(-c3ccc(F)cc3)c2n1	0
Cc1nc(CC(=O)Nc2cc(C3CC3)nn2-c2ccccc2)cs1	1
CC(C)Cn1cc2c(C(F)(F)F)cc(=O)n(CCC(=O)Nc3cc(F)ccc3F)c2n1	1
CNC(=O)c1cc(N2CCN(c3ncc(C(F)(F)F)cc3Cl)CC2)ccc1NC(=O)c1ccccc1Cl	7
Cc1ccc(NC(=O)Cn2c(=O)n(Cc3ccco3)c(=O)c3ccccc32)c(C)c1	-12
COc1ccc(NC(=O)c2nc(Nc3ccccc3)c3ccccc3n2)cc1	17
Cn1ccc(NC(=O)C(=O)c2ccc(-c3ccccc3)cc2)n1	1
Nc1cc2c(cc1C1=Nc3ccccc3C(c3ccccc3)(c3ccccc3)N1)OCO2	10
COc1ccc(-c2nccn3cc(C(=O)NCCN(C)C4CCCCC4)nc23)cc1	6
Cc1n[nH]c(C)c1NC(=O)C1=NO[C@@H](CNC(=O)OC(C)(C)C)C1	0
Cc1c(-c2nn3c(Cc4ccc(Cl)cc4)nnc3s2)cnn1-c1ccccc1	-16

Compound	% Inhibition [%]
Oc1nc(N2CCOC3(CCCC3)C2)ncc1F	51
CC1CCCC(N2C(=O)c3ccccc3C2NCc2ccccc2)C1C (stereo unspecified)	0
CC(C(=O)N1N=CCC1(O)C(F)(F)F)n1nc(C(F)(F)F)cc1C1CC1 (stereo unspecified)	-1
C[C@@H](CN)N(C)c1ccnc2cc(Br)cnc12	98
Cc1ccc(OCc2cccc(-c3nc4c5cn[nH]c5ncn4n3)c2)c(C)c1	-7
Cc1cc(NC(=O)C(=O)NC2CC(C)CC(C)(C)C2)n(-c2nc3c(c(=O)[nH]2)CCC3)n1 (stereo unspecified)	90
Cc1cc(C(=O)NCCCN2CCCC2=O)nn1C(F)F	-13
Cc1cc([C@H](Nc2ccccn2)c2ccccc2)c(NC(=O)c2ccccc2)s1	4
COc1ccc(C(=O)N[C@@H](C(=O)Nc2ccccc2C)c2ccc(Cl)cc2)cc1	7
COc1ccc(Cl)cc1C(=O)N(C1CCOCC1)[C@H]1CCCN(S(C)(=O)=O)C1	-9
Cc1cccc(Cc2c(C)nn(-c3nc(C)cc(C)n3)c2O)c1	-18
Cc1ncoc1C(=O)N1CC(F)(F)C[C@H]1Cn1cc(C(=O)N2CCOCC2)nn1	-1
O=C(NC(N1CCCC1=O)(C(F)(F)F)C(F)(F)F)c1ccco1	-1
COCCN(Cc1nc(C(=O)NC(C)C)cs1)C(=O)Nc1ccc(C(C)C)cc1	4
COc1ccc(-c2cc3ncc(C(=O)c4cc(Cl)ccc4O)cn3n2)cc1	72
CC1(C)Cc2nc3ccccc3c(NCc3ccccc3)c2[C@@H](O)C1	44
CC(C)(C(=O)Nc1nccs1)c1cccnc1	-2
CCN(CC)c1ncnc(N(C)Cc2ccccc2)c1N	2
COc1ccc(NC(=O)CCC(=O)N2CCc3ccccc3C2)cc1	3
COc1ccc(-c2cc(C(F)(F)F)nc(-n3nc(-c4cccc(OC)c4)c(Cl)c3-c3cccc(OC)c3)n2)cc1	84
c1ccc(C(c2ccccc2)N2CCN(c3nn4cnnc4c4ccccc34)CC2)cc1	65
COc1ccc(-[n+]2c(-c3ccc(-c4ccccc4)cc3)cn3c2COCC3)cc1	66
O=C(NCc1ccco1)[C@H]1CCCN(c2nc3ccccc3n(Cc3ccccc3)c2=O)C1	4
Cc1cc(C)n(C(=O)CNC(=O)c2ccccn2)n1	2

Compound	% Inhibition [%]
Fc1cccc(Br)c1C1CC(c2cccnc2)Nc2ncnn21 (stereo unspecified)	-9
CC[C@](C)(NCCc1c[nH]c2ccccc12)c1nnnn1CCOC	-2
COc1ccc(CC(=N)Nc2cc3cc(OC)c(OC)cc3c(Cc3ccc(OC)c(OC)c3)n2)cc1OC	80
COc1nc(-c2cccc(C(=O)NCC3CCOCC3)c2)ncc1F	66
COc1cccc(N2CCN(C3=NC(=O)[C@@H](C#N)C4(CCCC4)N3)CC2)c1	2
COCCN1CCc2c(C)nc3c(-c4ccc(OC)c(OC)c4)cnn3c21	6
Cc1csc(C(C)(C)NC(=O)NCCC2=CCCC2)n1	-3
COc1cccc(C(=O)N2CCCO[C@H](C(C)C)C2)c1	-9
N#Cc1cccc(-c2n[nH]c3c2CN(c2ccc(-c4ccccc4)nn2)CC3)c1	85
COC(=O)c1ncn2c1C(=O)N(Cc1ccccc1OC)[C@](C)(C(=O)NC1CCCCC1)C2	0
Cc1cc(C)cc(Nc2nc(C)cc(=O)n2CC(=O)Nc2ccc(C)cc2Br)c1	-8
C[C@@H]1NC(=O)N(C2CCCN(Cc3cccc(C(F)(F)F)c3)C2=O)C1=O (stereo partly specified)	-11
CCc1ccc(NC(=O)[C@H]2CCCN(c3nc4cccnc4n(Cc4ccccc4)c3=O)C2)cc1	-6
CN1C2(c3ccccc3)C3C(=O)N(c4ccccc4)C(=O)C3C1(c1ccccc1)C1C(=O)N(c3ccccc3)C(=O)C12 (stereo unspecified)	2
COc1ccc(Cl)cc1NC(=O)Cc1c(C)nc2nc(-c3ccccc3C)nn2c1C	-2
COc1ccc([C@@H]2CN(S(=O)(=O)c3ccc(OC)cc3)CCN2C)cc1	1
O=C1c2ccccc2C(c2ccc(NC(=O)c3cccc4ccccc34)cc2)(c2ccc(NC(=O)c3cccc4ccccc34)cc2)c2ccccc21	83
Cc1c(C(=O)N2CCCCC2)cccc1N1CCNC1=O	-15
Cc1ccc2c(c1)[C@@H](O)C[C@@H](C)N2C(=O)c1ccco1	-7
O=C(N[C@H]1C[C@@H]2C[C@H]1CN2C(=O)c1cccc(C(F)(F)F)c1)c1ccccc1	3
COc1ccc(Cl)cc1S(=O)(=O)N(C)[C@H]1CCc2n[nH]c(=O)n2CC1	-5
C[C@H]1CCCN(c2nc(-c3ccccn3)nc3ccccc23)C1	97
C[C@@H](CNc1ncc(C(=O)N2CCOCC2)cc1Cl)c1nncn1C	-12
O=C(CCc1nc(CN2CCN(S(=O)(=O)c3ccc(F)cc3)CC2)no1)N1CCCC1	-4

Compound	% Inhibition [%]
O=C(CN1CCN(Cc2ccccc2F)C1=O)NC1CCCCCCC1	-11
COc1ccc2oc(-c3ccc(CNC(=O)c4ccc(C)cc4)cc3)nc2c1	-3
CCNC(=O)C[C@H]1CCCCN1C(=O)C1CCN(Cc2csc(C)n2)CC1	-1
CC1CCCC(C)N1C(=O)CN(C)c1cccc2cccnc12 (stereo unspecified)	-7
S=c1cc(-c2ccccc2)n(Cc2ccco2)c2c1CCCC2	38
CCCC(=O)N1CCN(c2c(C)n(-c3ccccc3)c(=O)n(C)c2=O)CC1	2
O=C(Nc1ccc(F)c(Cl)c1)c1ccn(COc2ccccc2Cl)n1	-6
COc1ccc(CNC(=O)[C@H](C)n2ccc3cc(S(=O)(=O)N4CCCC4)ccc32)cc1OC	0
COc1cc(Br)ccc1C1NC(=O)C2COCCN21 (stereo unspecified)	7
Cc1ccc(C2=NC3(CCCC3)NC2=O)cc1	3
Cc1cc(C)c(NC(=O)OCc2cccc3cccnc23)c(C)c1	83
Cc1ccc(Cc2nc(N3CCCN(C(=O)c4ccc(C)cc4)CC3)c3cnn(-c4ccccc4)c3n2)cc1	3
CCc1ccc(NC(=O)c2sc3nc(C)c(C(=O)Nc4ccc(C)cc4C)c(-c4ccccc4Cl)c3c2N)cc1	16
Cc1cc(C)n2c(=O)c3ccccc3nc2c1C#N	-5
Nc1noc2cc(C(F)(F)F)cnc12	4
CN(c1ncc(S(=O)(=O)c2ccccc2)c(N)n1)C1CCCCC1	-9
CC(=O)c1ccc(NC(=O)Cn2c(-c3ccccc3)nc(C)cc2=O)cc1	4
COC[C@H](NCCc1cc(F)cc2c1OCOC2)C1CC1	63
Cc1cc(NC(=O)Cn2c(=O)n(CC(C)C)c(=O)c3sccc32)no1	-13
CN1CCN(c2nc(-c3cccc(C(F)(F)F)c3)nc3c2cnn3Cc2ccccc2)CC1	-4
CC(C)c1ncsc1C(=O)NC(C)(C)C(=O)NCC1CCCC1	-13
c1cc(-c2nc3cc4ccccc4cc3[nH]2)nc(-c2nc3cc4ccccc4cc3[nH]2)c1	99
CC(C)CC[C@@H](CCNCCN(C)C)c1ccc(Cl)cc1	96
CCOc1ccc2ccccc2c1C(=O)Nc1cc(C)nn1-c1nc2c(c(=O)[nH]1)CCC2	94
